# Test results taken from PubChem BioAssay AID687021 (Broad Institute, 2013).
# Unmarked numbers belong to inactive results. Activity calls are given as the source filed them.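 How the source made its calls: active means compounds lowering luciferase light whose fitted half-effect concentration is at most twice the top tested dose; inconclusive means flat curve with 30 to 70% inhibition, or poor fit; inactive means the rest.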
# Assay: luciferase signal loss, tTA control fusion, HeLa F-luc tTA cells, dry powder, counter-screen for HIV Env fusion inhibitor project, dose response (AID 687021)
# Details: luciferase luminescence counterscreen; series mostly up to 35 µM; activity change, negative = inhibition: at the top concentration
SMILES,"activity change, negative = inhibition",outcome
CCCOc1ccc(S(=O)(=O)NCc2cccnc2)cc1,-9.22%,–
Clc1ccc2c(c1)C(C1=NCCN1)c1ccccc1CS2 (configuration not stated),–,inactive
CC1(C)CC(NC(=O)C(=O)Nc2ccc(Cl)cc2)CC(C)(C)N1,60.4%,–
CCOc1ccc(OCC)c(S(=O)(=O)NCc2ccncc2)c1,–,inactive
Cc1noc(C)c1S(=O)(=O)Nc1cccc2c1O[C@@H](CN(C)Cc1ccc(C(F)(F)F)cc1)[C@H](C)CN([C@@H](C)CO)C2=O,24.8%,–
CC(=O)Nc1ccc(NC(=O)CN(c2ccc(C34CC5CC(CC(C5)C3)C4)cc2)S(C)(=O)=O)cc1,–,inactive
COc1ccccc1CCNCc1ccc(OC)c(OCc2ccccc2)c1,–,inactive
C[C@H]1CN([C@@H](C)CO)C(=O)c2ccccc2-c2ccccc2CO[C@H]1CN(C)S(=O)(=O)c1ccccc1C#N,39.5%,–
Nc1nonc1C(=O)NCCNCc1c(OCc2ccccc2F)ccc2ccccc12,–,inactive
C[C@H]1CCCCO[C@@H](CN(C)Cc2ccncc2)[C@@H](C)CN([C@@H](C)CO)C(=O)c2cc(NC(=O)Nc3ccccc3)ccc2O1,13.1%,–
CC(C)(C)c1ccc(-c2noc(CCC(=O)NCC3CCCO3)n2)cc1 (configuration not stated),26.6%,–
CCOc1ccc(S(=O)(=O)NC(C)c2ccncc2)cc1 (configuration not stated),40.5%,–
Cc1noc(C)c1S(=O)(=O)Nc1cccc2c1O[C@H](CN(C)Cc1ccc(C(F)(F)F)cc1)[C@H](C)CN([C@H](C)CO)C2=O,109%,–
CCOc1ccc(S(=O)(=O)NCc2ccncc2)cc1Cl,43.3%,–
Cc1ccc(S(=O)(=O)Nc2cccc3c2O[C@@H](CN(C)Cc2ccc(Cl)c(Cl)c2)[C@@H](C)CN([C@H](C)CO)C3=O)cc1,61.2% [at 11 µM],–
COc1ccc(S(=O)(=O)NCc2ccncc2)cc1OC,–,inactive
COc1ccc(-c2cc(C(=O)NNC(=S)NC(=O)c3c(-c4ccccc4)noc3C)[nH]n2)cc1,-6.56%,–
CCCn1nc(C(=O)Nc2ccc3nc(N4CCOCC4)sc3c2)ccc1=O,2.85%,–
Cc1noc(C)c1S(=O)(=O)Nc1cccc2c1O[C@@H](CN(C)Cc1ccc(C(F)(F)F)cc1)[C@H](C)CN([C@H](C)CO)C2=O,39.5%,–
Cc1ccc(-c2nnc3ccc4c(C(F)(F)F)cc(C(F)(F)F)nc4n23)cc1,19.6%,–
CCOc1ccc(S(=O)(=O)NCc2ccccn2)cc1,54.6%,–
CCCNC(=O)N1[C@H](C#N)[C@H](c2ccc(-c3cccnc3)cc2)[C@@H]1CO,7.74%,–
